# PHOSPHO1 inh: PubChem AID 1565. Phosphoethanolamine/phosphocholine phosphatase (Homo sapiens), Q8TCT1. inhibition, % at 13.3 µM. recombinant PHOSPHO1, absorbance phosphatase assay. 1.1% of 290,000 active; in the data active = inhibition above about 60%
# Target sequence (Q8TCT1 whole entry, looked up): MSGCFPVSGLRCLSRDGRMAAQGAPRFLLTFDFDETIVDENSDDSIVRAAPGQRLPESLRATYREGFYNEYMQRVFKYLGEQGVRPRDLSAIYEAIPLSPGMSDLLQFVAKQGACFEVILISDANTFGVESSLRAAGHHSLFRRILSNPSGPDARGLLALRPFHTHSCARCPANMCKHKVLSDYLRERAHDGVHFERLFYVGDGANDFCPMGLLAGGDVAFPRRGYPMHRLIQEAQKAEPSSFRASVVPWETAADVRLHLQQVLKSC
# eIF4H FP inh: human eIF4H binding inhibitors, primary screen, translation initiation inhibitor project, biochemical, uHTS, fluorescence polarization | Eukaryotic translation initiation factor 4H (Homo sapiens), Q15056 | eIF4H fluorescence polarization binding assay | inhibition, % at 35 µM | 0.94% of 290,000 active;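 also: calls also rest on retests at 20 µM and on dose response follow-up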
# PABP FP inh: PABP poly(A) RNA binding inhibitors, primary screen, biochemical, fluorescence polarization, uHTS; 1% of 290,000 active; calls only at 35 µM; Polyadenylate-binding protein 1 (Homo sapiens), P11940;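 also: calls also rest on retests at 20 µM and on dose response follow-up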
# PABP1 MLLE inh: inhibitors of PABP1 MLLE–PAM2 peptide binding, primary screen, biochemical, fluorescence polarization, FITC-PAM2, GST-MLLE; inhibition, % at 20 µM; 0.36% of 360,000 active; AID 588489, 2011; in the data active = inhibition above about 35%, passing the limit was not always enough
# ABCB6 inh 2: ABCB6 transporter inhibitors, primary screen, K562-ABCB6 cells, flow cytometry, MLPCN library; ATP-binding cassette sub-family B member 6 (Homo sapiens), Q9NP58; K562-ABCB6 porphyrin accumulation, 1 h; hits give low values; fluorescence ratio to DMSO, % at 10 µM; 0.19% of 360,000 active; AID 602162, 2011;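 active = fluorescence ratio to DMSO below 75%, the collection mean minus 3 SD; inconclusive = too few cells collected in the well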;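 also: signal is porphyrin accumulated inside mitochondria; lower ratio means ABCB6 inhibition with less porphyrin fluorescence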
# AI-2 QS modul: Vibrio harveyi AI-2 quorum sensing modulators, primary screen, JMH597 strain, luminescence/OD600 ratio; activity change, % at 7.5 µM; Vibrio harveyi JMH597 AI-2 luminescence/OD600 ratio, 9 h; hits give low values; strain lacks LuxN and CqsS sensors; 0 = neutral-control median; 0.4% of 300,000 active; in the data active = activity change below about -75%, passing the limit was not always enough; inconclusive = no clear call, values can overlap the other calls;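 also: luminescence divided by OD600 gain over 9 h not by final OD600 alone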
# A number is an active result; - = inactive; ? = inconclusive; . = not tested or not shown; + = active, no number. A selection: hits, their analogues and other compounds. The true share with any hit is near 2.6%. Unless noted, no rule for the calls is given here.
SMILES,PHOSPHO1 inh,eIF4H FP inh,PABP FP inh,PABP1 MLLE inh,ABCB6 inh 2,AI-2 QS modul
CCN(C(=O)c1coc(=O)c(Br)c1)c1ccc2c(c1)OCO2,73.5,?,?,-,-,-
O=C(O)CCC(=O)N1N=C(c2ccco2)CC1c1cccs1 (stereo not given),-,76,+,-,-,-
COc1cccc(C(=O)C2CCCN(Cc3cccn3-c3cccnc3)C2)c1 (stereo not given),-,-,+,-,-,-
COC(=O)c1c(C)[nH]c(O)c1C=Nc1ccc(C(C)C)cc1,-,85,+,-,-,-
O=C(NC(=S)NC1CCSC1=O)c1cccc([N+](=O)[O-])c1 (stereo not given),-,-,-,42,-,-
CC(=O)n1c2ccccc2c2c1c1ccccc1n2C,-,-,-,66,-,-
O=C1/C(=C/c2ccco2)Cc2ccccc21,-,80,+,-,-,-
CC1(C(=O)NC2CCCCCC2)CCN1C(=O)Cc1ccc(-c2ccccc2)cc1 (stereo not given),.,.,.,-,-,.
CCc1nnc(NS(=O)(=O)c2ccc(NC(=S)NC(=O)c3ccc(F)cc3)cc2)s1,-,0.6,-,-,-,-
CC(C)(C)c1ccc(CC(=O)N2CCC2(C)C(=O)NCc2cccc3ccccc23)cc1 (stereo not given),.,.,.,-,-,.
CC(Oc1ccc([N+](=O)[O-])cc1)C(=O)NCCCN1CCOCC1 (stereo not given),66,-,-,-,-,-
S=C(Nc1cccnc1)NC1CCCCCCC1,-,-,-,-,-,-
O=[N+]([O-])c1ccc(C2Nc3cccc4cccc(c34)N2)cc1,-,97,+,-,-,-
COC(=O)c1cc(O)cc(OC)c1C(=O)c1c(O)cc(C)cc1O,-,-,-,-,-,-
CC(=O)Nc1ccc(NC(=S)NC(=O)c2ccc([N+](=O)[O-])cc2)cc1,-,-,-,40,-,-
Cc1nc(NC(=O)C(C)(C)C)sc1C(=O)Cn1cc(CCCC#N)nn1,.,.,.,.,-,.
COc1ccccc1OCC(=O)Nc1nnc(-c2ccco2)s1,74,96,+,-,-,-
CCOC(=O)Cc1cc(=O)c2c(=O)n(-c3ccccc3)[nH]c2[nH]1,-,6.0,+,-,-,-
COc1cccc(C(c2sc3nc(C)nn3c2O)N2CCc3ccccc3C2)c1 (stereo not given),74,-,-,-,-,-
CCCc1cc(=O)oc2cc(C)c(CN3CCCC3)c(O)c12,-,79.9,+,-,-,-
S=c1[nH]nc(-c2ccc(Cl)cc2)n1CCCN1CCOCC1,-,-,-,-,-,-
Fc1ccc(N2CCN(C3=Nc4cccc5cccc3c45)CC2)cc1,-,-,-,-,-,-
CCN(C(=O)c1c(C)cc(=O)oc1C)c1ccc2c(c1)OCO2,-,-,-,-,-,-
CC(C)Oc1cccc(NC(=O)C2(C)CCCN2C(=O)C(C)C)c1 (stereo not given),.,.,.,-,-,.
CC(C)C(=O)Nc1cccc(NC(=S)NC(=O)c2ccc([N+](=O)[O-])cc2)c1,-,-,-,-,-,-
SMILES,PHOSPHO1 inh,eIF4H FP inh,PABP FP inh,PABP1 MLLE inh,ABCB6 inh 2,AI-2 QS modul
O=Cc1c(N2CCN(CCO)CC2)nc2ccccn2c1=O,-,?,?,47.1,-,-
COc1cc(/C=C2\CCc3c2nc2ccccc2c3C(=O)O)cc(OC)c1OC,-,87,+,-,-,-
Cc1ccc(NC(=O)CSc2nc(-c3ccco3)nc3cc(=O)[nH]n23)c(Cl)c1,-,86,+,-,-,-
CC(C)C[C@@H]1COc2cc(N3CCC[C@H]3CO)ccc2S(=O)(=O)N1,.,.,.,.,-,.
O=c1c2cc3c(cc2[nH]c(=S)n1Cc1ccco1)OCO3,78,-,-,-,-,-
Cc1ccc(C(=O)NCCCNCCCNC(=O)c2ccc(C)nc2)cn1,-,-,-,-,-,-
CC(C(=O)NCC1(c2ccccc2)CCOCC1)N1CCOCC1 (stereo not given),-,-,-,-,-,-
CCCCn1nnnc1C1(C)CCC(=O)N1CCOC (stereo not given),.,.,.,.,-,.
CCOC(=O)c1cnc(-c2ccccc2)nc1N1CCOCC1,-,-,-,-,-,-
COc1ccc(-c2[nH]c(-c3ccccc3)nc2SCC(=O)NCc2ccco2)cc1OC,-,-,-,-,-,-
O=C(Nc1cccc2c(=O)[nH][nH]c(=O)c12)c1ccc([N+](=O)[O-])cc1,.,.,.,-,-,.
O=C(CC1SC(=O)N(c2ccccc2)C1=O)Nc1ccccc1 (stereo not given),-,-,-,49,-,-
COc1ccc(-c2nnc(SCC#N)o2)cc1,-,-,-,-,-,-
O=C(NCc1ccco1)c1ccc(-c2ccc(F)c(F)c2)c2ccoc12,.,.,.,-,-,.
OC(c1ccccc1)c1nc(/C=C/c2ccccc2)cs1 (stereo not given),.,.,.,-,-,.
Cc1ccc(OCC(=O)NC(=S)Nc2cccc(NC(=O)c3ccccc3)c2)cc1,-,-,-,38,-,-
NC(COCc1ccccc1)c1csc(NC(=O)Nc2cccc(C(F)(F)F)c2)n1 (stereo not given),.,.,.,-,-,.
CCC(C)N(C(=O)CSc1ccc(NC(C)=O)cc1)C1CCS(=O)(=O)C1 (stereo not given),-,-,-,45,-,-
Cc1ccc[n+](-c2[nH]c(=O)sc2/C=N/NC(=O)c2ccccc2[O-])c1,-,-,-,48,-,-
Oc1ccc(C2Nc3cccc4cccc(c34)N2)c(O)c1,-,89,+,-,-,-
O=C(O)c1ccc(N=Nc2c(O)ccc3ncccc23)cc1,-,90,+,-,-,-
CC(=O)N1c2ccc(S(=O)(=O)N3CCC(C(=O)Nc4ccc(C)cn4)CC3)cc2CC1C (stereo not given),-,-,-,-,-,-
CCN1CCN(C(=S)c2ccc(Cl)c(Cl)c2)CC1,95,-,-,-,-,-
CCSc1nc2sc3c(c2c(=O)[nH]1)CCCC3,-,-,-,-,-,-
Cc1ccc(S(=O)(=O)/C(C#N)=C/c2c(N3CC(C)OC(C)C3)nc3c(C)cccn3c2=O)cc1 (stereo not given),-,46,+,-,-,-

# Screening results (PubChem BioAssay)
